Here are results for 100 molecules from ChEMBL document CHEMBL4513216, “Probing the Open Global Health Chemical Diversity Library for Multistage-Active Starting Points for Next-Generation Antimalarials” (ACS Infect Dis, 2020).

Out of some 68,000 compounds screened, about 2,700 (4%) showed an effect of 50% or more. The entries come from a sample that favours strong results as a whole.

In this assay the test system is Plasmodium berghei. As to the kind of experiment: Screen against P. berghei liver stage (PbLuc), transformed with Luciferase, at 2uM. It counts as functional, HepG2. The settings on record: tested at 2 uM.
As for `c1cnc(NCc2cncc3c2CCN(CC2CC2)C3)nc1`, the INHIBITION turned out to be 30.99%.
As for `Cc1ncccc1CNC(CCO)C1CCCCC1` (stereo not given), the INHIBITION was -16.72%.
In the case of `CC(C)(C)CC(=O)NCC(=O)Nc1ccn(Cc2ccccc2)n1`, the INHIBITION amounted to 43.87%.
To `CC(C(=O)NCc1ccnc(N2CCCC2)c1)n1cccn1` (stereo not given) belongs 17.12%; to `Cc1cccc(N2CC(c3nnc(N)s3)CC2=O)c1` (stereo not given), 52.23%.
The result for `O=C([C@H]1C[C@H]2OCC[C@H]2N(CC2CC2)C1)N1CCCC1` reads 63.14%; that for `O=C([C@H]1C[C@H]2OCC[C@H]2N(CC2CCOCC2)C1)N1CCCC1`, 58.93%.
With `COc1cc(N2C[C@H]3CN(Cc4ccccn4)C[C@H]3C2)ncn1`, the INHIBITION is recorded as -37.2%.
To `CCNC(=O)[C@@H]1C[C@@H](NC(=O)c2ccsc2)CN1CCCSC` belongs 68.61%; to `CN(C)S(=O)(=O)N1CCC(C(O)c2ccc(Cl)cc2)CC1` (stereo not given), 24.36%.
Regarding `CC(NC(=O)N1CCc2ccccc2C1)c1nncn1C` (stereo not given), the INHIBITION is on record as -56.96%.
Turning to `Cc1ccc(C(=O)N(C2CC2)C2CC(=O)NC2=O)cc1F` (stereo not given), the INHIBITION was 59.93%.
Take `COCC(=O)N1CC[C@H]2C[C@@H](c3nnc(C4CC4)o3)O[C@@H]2C1`: the INHIBITION is 6.55%.
On to `CCN(CC)C(=O)C1CCC(=O)N(CCc2cccc(F)c2)C1` (stereo not given), for which the INHIBITION is given as 17.48%.
The result for `Cc1cccc(N2CC3(CCN(c4nncs4)C3)CC2=O)c1` (stereo not given) reads 5.77%.
On to `O=C([C@H]1C[C@@H]2[C@@H](C1)OCCN2CC1CC1)N1CCCC1`, for which the INHIBITION is -1.29%.
To `O=C([C@H]1C[C@H]2OCC[C@H]2N(CC2CCOCC2)C1)N1CCCCO1` belongs 26.31%.
In the case of `CCN(C)c1ncc2c(c1C(=O)O)CCN(C1CCOC1)C2` (stereo not given), the INHIBITION was 54.13%.
To `CN(C)C(=O)c1cccc(CCNS(=O)(=O)c2ccccc2)c1` belongs 49.08%; to `Cc1cccc(N2CCC(NC(=O)CCCc3cccs3)CC2)n1`, -52.85%; to `c1ccc(-n2nnnc2NCc2ccc3c(c2)OCO3)cc1`, -26.04%.
The result for `c1coc(-c2nc3c(c(N4CCCN5CCC[C@H]5C4)n2)CCNCC3)c1` reads -53.14%; that for `COc1ccc2nnc(CCC(=O)Nc3nc4c(s3)CCC4)n2n1`, 58.29%.
Consider `CCc1cccc(OC2CN(C(=O)[C@@H](N)[C@@H](C)O)C2)c1`, for which the INHIBITION is listed as 18.28%.
As to `CCN1C[C@H]2CCN(C(=O)Cc3cccc(OC)c3)CC[C@H]2S1(=O)=O`, the INHIBITION is on record as -8.72%.
The result for `COCC1CC2(CCN(c3cc(OC)ncn3)CC2)CN1C(C)C` (stereo not given) reads -0.45%; that for `O=C(Cn1cccnc1=O)NCCc1ccc2c(c1)OCCO2`, 0.9%.
To `Cn1cc(CN2CCOC(c3nccnc3-c3cccc(F)c3)C2)cn1` (stereo not given) belongs 11.74%; to `CC(C)c1cc(C(=O)NCC(O)C2CCOCC2)nn1C(C)(C)C` (stereo not given), -31.6%; to `NC(=O)C1(CNCc2csc(-c3cccs3)n2)CCOCC1`, 36.28%.
The result for `Cc1c(Cl)cc(C(=O)N(CCO)Cc2nccn2C)cc1Cl` reads 55.84%.
Regarding `COc1nccnc1N1CCCC2(C1)C(=O)N(C)c1ccccc12` (stereo not given), the INHIBITION is given as -8.8%.
The result for `Cc1occc1C(=O)N1CCC2(CCC(C(=O)NCC3CC3)O2)CC1` (stereo not given) reads 51.19%; that for `O=C(CN1C(=O)CCC1=O)N1CCC(CSCc2ccco2)CC1`, 44.23%.
With `NS(=O)(=O)N1CCC(C(=O)Nc2cccc(OC(F)F)c2)CC1`, the INHIBITION was determined as 50.98%.
With `CN(C)C(=O)CCC(=O)N1CCC2(CC1)COC2`, the INHIBITION is 15.02%.
For `CC(C)(NCC(=O)NCCC#N)c1ccc2c(c1)OCCO2`, the INHIBITION was -9.66%.
The result for `NC(=O)CC1CCN(C(=O)c2cnc(-c3ccccc3F)s2)CC1` reads 20.76%.
`CNC(=O)NCC(=O)N1CCCC1Cc1cccc(F)c1` (stereo not given): the INHIBITION is given as 41.21%.
Turning to `C=Cc1ccc(C(=O)N2CCCC(Nc3ccc(OC)cc3)C2)cc1` (stereo not given), the INHIBITION turned out to be 19.42%.
The result for `CC(C)N1CCOC(c2ccnc(N(C)C)n2)C1` (stereo not given) reads -2.41%; that for `Cn1cc(N2CCN(c3ccc(C#N)cc3F)CC2=O)cn1`, 53.98%.
To `Cc1ccc(NC2CCN(C(=O)CCc3nccs3)CC2)nn1` belongs 3.06%; to `CN(Cc1ccccc1O)C(=O)NC1CCCN(c2ncccn2)C1` (stereo not given), -12.48%; to `CNC(=O)[C@@H]1C[C@H](N)CN1S(=O)(=O)c1cc(C)c(Cl)cc1C`, 25.45%.
With `O=C(Cc1ccccc1F)N1CCN(C(=O)c2ccoc2)CC1`, the INHIBITION is given as -24.79%.
The result for `CC(=O)N(Cc1ncc(C)o1)C1CCN(Cc2ccccc2F)C1` (stereo not given) reads 20.35%; that for `CO[C@@H]1CCN(Cc2cnn(C)c2)[C@@H]2CN(Cc3cccnc3)C[C@@H]21`, 51.05%.
The result for `CN1CCOC(CNCc2ccc(OCc3ccccn3)cc2)C1` (stereo not given) reads -12.27%; that for `CCc1nnc(Nc2cc(C)nc(C3CCN(c4ccncn4)C3)n2)s1` (stereo not given), 37.36%; that for `Cc1cnn(CC(C)Nc2nc(C)cc(N(C)C)n2)c1` (stereo not given), -28.68%.
For `COc1cc(NC(=O)c2ccccc2F)c(C(=O)N(C)C)cc1OC`, the INHIBITION is recorded as 5.52%.
The result for `CC(NC(=O)NCCCN(C)C)c1ccc2c(c1)CCC(=O)N2` (stereo not given) reads 2.08%.
To `CCn1c(NCc2ccccn2)nc2c(C)nn(C)c2c1=O` belongs 50.9%; to `COc1ccc(-c2cc3nn(CC(=O)NC(C)C)c(=O)n3c(C)n2)cc1`, 22.96%; to `Cc1ccc(NC(=O)C2CSCN2C(=O)c2cccnc2)c(C)c1` (stereo not given), -0.12%.
The result for `CN(C)S(=O)(=O)N1CC[C@]2(C[C@H](OCc3ccccn3)CO2)C1` reads -51.66%.
On to `Cc1cc(CN(C)C(=O)NCc2ccccn2)no1`, for which the INHIBITION came out at 26.62%.
Consider `CCc1ncncc1C(=O)N1CCCN(Cc2ccc(C)cc2)CC1`, for which the INHIBITION is -8.84%.
As to `CC(=O)c1ccc(-c2cnn(CC(=O)Nc3cc(C)nn3C)c2)nc1`, the INHIBITION is listed as 36.09%.
To `Cn1cc(CN2CCCC(CCc3ccc(F)cc3)C2)cn1` (stereo not given) belongs 2.3%; to `Cn1cc(C[C@H]2[C@H](O)CCN2Cc2ccncc2)cn1`, 20.41%.
To `O=C(N1CCCCC1)N1CCN(c2ccc(Cl)nn2)C(=O)C1` belongs 34.52%; to `CCn1ncnc1C(C)Nc1cc(C)c2ccc(SC)cc2n1` (stereo not given), -35.22%; to `COCC(=O)N1CC[C@H]2C[C@H](c3nnc(C4CC4)o3)O[C@@H]2C1`, 50.61%.
For `CCOc1cc(C)ccc1NC(=O)N(C)Cc1cnn(C)c1`, the INHIBITION stood at 17.39%.
Take `O=C(COc1ccc(Cl)cc1)NCc1nncn1C1CC1`: the INHIBITION is 24.36%.
As to `Cc1cc(CN(C)C(=O)NCc2ccnc(SC(C)(C)C)c2)no1`, the INHIBITION was determined as 14.69%.
`Cc1cnn(CC2CCCN2C(=O)c2ccc3[nH]nnc3c2)c1` (stereo not given): the INHIBITION turned out to be 53.72%.
The result for `CC(c1cccc(O)c1)N(C)S(N)(=O)=O` (stereo not given) reads -21.47%.
Turning to `CCOc1ccc(Oc2cc(CN)ccn2)cc1`, the INHIBITION was 16.95%.
Take `O=C([C@H]1C[C@H]2OCC[C@H]2N(CC2CC2)C1)N1CCCCO1`: the INHIBITION is -11.4%.
For the molecule `CNC(=O)[C@H]1C[C@H]2OCC[C@H]2N(CC2CCOCC2)C1`, the INHIBITION is given as -14.24%.
For the molecule `COc1ccc(CNCCn2c(C)nc3ccccc32)cc1O`, the INHIBITION is listed as -92.51%.
The result for `CO[C@H]1CCN(Cc2cnn(C)c2)[C@@H]2CN(Cc3ccncc3)C[C@H]12` reads -22.28%; that for `CC(C)NC(=O)CS(=O)(=O)Cc1cc(Cl)c2c(c1)OCCO2`, 14.82%.
The result for `CC(C)C1CN(Cc2c[nH]cn2)CCCN1CC1CC1` (stereo not given) reads -28.5%; that for `CC(CN1CCOCC1)NC(=O)N(C)Cc1ccc(Cl)s1` (stereo not given), 2.8%; that for `c1cnc(N2CCC3(CN(CC4CCOC4)C3)C2)nc1` (stereo not given), 24.54%.
To `c1cnc(N2CCC3(CCN(CC4CCOC4)CC3)CC2)nc1` (stereo not given) belongs 42.27%; to `c1cnc(N2C[C@H]3CN(CC4CCOC4)C[C@H]3C2)nc1` (stereo not given in full), 55.44%.
For the molecule `CCn1cc(C2CCN(Cc3ccnc(N(C)C)c3)CC2)cn1`, the INHIBITION was found to be 5.17%.
To `CCC(C)C(=O)NCc1cccc(OCCN(C)C2CCOCC2)c1` (stereo not given) belongs -13.37%; to `COCC(=O)NCc1cccc(OCCN(C)C2CCOCC2)c1`, 6.07%; to `CC(C)CC(=O)NCc1cccc(OCCN(C)C2CCOCC2)c1`, 74.08%.
The result for `CSC1(CNC(=O)c2ccn(-c3ccccc3F)n2)CCOCC1` reads -5.41%; that for `O=C(C1CCCC1)N1CC2(CCN(C3COC3)C2)OCc2ccccc21` (stereo not given), 12.39%; that for `Cc1nc(CNC(=O)CCN2CCN(c3ccccc3)CC2)oc1C`, -0.39%.
On to `CN(C)CCN1CC(C(=O)NCc2cn3cccnc3n2)CC1=O` (stereo not given), for which the INHIBITION was determined as 11.37%.
For `O=C(NCc1cn2cccnc2n1)C1CC(=O)N(Cc2ccccn2)C1` (stereo not given), the INHIBITION came to 56.79%.
The result for `O=C(NCc1cn2cccnc2n1)C1CC(=O)N(Cc2cccnc2)C1` (stereo not given) reads -23.46%; that for `Cc1ccc(C(=O)O)cc1S(=O)(=O)N(CC(C)O)c1ccccc1` (stereo not given), 11.33%.
The result for `COc1ncccc1NC(=O)N1CCC(c2ccc(O)cc2)CC1` reads -14.28%; that for `CCN1CC(COC(=O)c2ccc(N(C)C)cc2F)CC1=O` (stereo not given), -3.43%.
With `CCCS(=O)(=O)N1C[C@@H]2C[C@H](C(=O)N3CCOCC3)[C@H](C1)O2`, the INHIBITION is listed as 32.59%.
The result for `CCCS(=O)(=O)N1C[C@@H]2C[C@H](C(=O)N3CCN(C)CC3)[C@H](C1)O2` reads 72.68%.
As for `CC(C)CS(=O)(=O)N1C[C@@H]2C[C@H](C(=O)N3CCN(C)CC3)[C@H](C1)O2`, the INHIBITION is given as -26.46%.
Take `CCCS(=O)(=O)N1C[C@@H]2C[C@H](C(=O)N3CCCC3)[C@H](C1)O2`: the INHIBITION came to 22.71%.
The result for `CS(=O)(=O)N1C[C@@H]2C[C@H](C(=O)N3CCOCC3)[C@H](C1)O2` reads 54.01%.
The result for `CC(C)CS(=O)(=O)N1C[C@@H]2C[C@H](C(=O)N3CCOCC3)[C@H](C1)O2` reads 15.36%.
